Results on 66 compounds are retold here after PubChem BioAssay AID651610 (Broad Institute, 2012).

This experiment is described as follows: inhibitors of HIV-1 Env-driven cell-cell fusion, primary screen, HeLa-JRFL effector, CEM21 target cells, luciferase (AID 651610).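 Also: 0% = plate neutral controls and 100% = maraviroc near 300 nM.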 The following applies: active compounds read high.

Where “and” joins values, the source holds several entries; their conditions need not be identical. Equal entries are not always repeated. About 3,900 (1.1%) of roughly 360,000 compounds were called active. The list comes from a sample in which actives are over-represented; it also holds similar structures and randomly drawn compounds. Unmarked numbers belong to inactive results.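 The calls were made as follows: active = mean replicate inhibition score of at least 50 and every replicate individually at or above 50; inconclusive = only one of the two criteria met; inactive = mean below 50 and not all replicates reaching 50.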

One may read the inhibition as the change of the read-out against control, counted positive when it falls. As to `C[C@@H]1CN([C@H](C)CO)C(=O)Cc2cc(NS(=O)(=O)c3cccs3)ccc2O[C@@H]1CN(C)C(=O)Nc1ccc(F)cc1`, the inhibition (at 16.7 µM unless noted) was -7.97%.

For `C[C@@H]1CN([C@H](C)CO)C(=O)c2cc(NC(=O)Nc3cccc4ccccc34)ccc2O[C@@H](C)CCCCO[C@H]1CN(C)S(=O)(=O)c1cccs1`, the inhibition (at 16.7 µM unless noted) is 15.1%.

In the case of `CCCCCc1c(Cc2ccccc2)ncn1CCc1ccccc1OC`, the inhibition (at 16.7 µM unless noted) is 109% [at 12.3 µM] (active).

As for `CCCCCc1c(-c2ccc(OC)c(OC)c2)ncn1CCc1ccccc1OC`, the inhibition (at 16.7 µM unless noted) is 49.2% [at 12.3 µM].

As to `CCCCCc1c(-c2cccc(Br)c2)ncn1CCc1ccccc1OC`, the inhibition (at 16.7 µM unless noted) is 11.9% [at 12.3 µM].

Take `O=C(C[C@H]1C[C@H]2c3cc(NC(=O)CC4CC4)ccc3O[C@H]2[C@H](CO)O1)NCc1ccccc1`: the inhibition (at 16.7 µM unless noted) is 8.72%.

In the case of `CC(=O)C1=C(C)N(Cc2ccccc2)C(=S)NC1c1cccc(Br)c1` (configuration not stated), the inhibition (at 16.7 µM unless noted) is 0.027% [at 12.3 µM].

For `COC(=O)C1=C(C)N(Cc2ccc(F)cc2)C(=S)NC1c1cccc(Cl)c1` (configuration not stated), the inhibition (at 16.7 µM unless noted) is 34.2% [at 12.3 µM].

As to `CC(=O)C1=C(C)N(Cc2ccc(Cl)cc2)C(=S)NC1c1ccc(F)cc1` (configuration not stated), where the note is “at 16.7 µM unless noted”, the inhibition is 62.3% [at 12.3 µM] (active).

Regarding `C[C@@H]1CCCCO[C@@H](CN(C)S(=O)(=O)c2cccs2)[C@@H](C)CN([C@H](C)CO)C(=O)c2cc(NC(=O)Nc3ccc4c(c3)OCO4)ccc2O1`, the inhibition (at 16.7 µM unless noted) was 4.87%.

For the compound `COCC(=O)Nc1ccc2c(c1)C(=O)N(C)C[C@H](OC)[C@@H](C)CN(C(=O)Cc1cccnc1)[C@@H](C)CO2`, the inhibition (at 16.7 µM unless noted) is 0.828%.

In the case of `S=c1c2[nH]cnc2ncn1CCSc1ncnc2nc[nH]c12`, the inhibition (at 16.7 µM unless noted) was -6.63% [at 12.3 µM].

In the case of `CCc1ccc(N(CC)c2ncnc3nc[nH]c23)cc1`, the inhibition (at 16.7 µM unless noted) is 55.5% [at 12.3 µM] (active).

With `CCC(=O)N1[C@H](C(=O)NCc2ccc(F)cc2)[C@@H](CO)[C@@H]2Cn3c(ccc(C4=CCCCC4)c3=O)[C@@H]21`, where the note is “at 16.7 µM unless noted”, the inhibition was 22.3%.

In the case of `C[C@@H]1CCCCO[C@@H](CN(C)Cc2ccncc2)[C@@H](C)CN([C@@H](C)CO)C(=O)c2cc(N(C)C)ccc2O1`, the inhibition (at 16.7 µM unless noted) was 12.4%.

As to `C=CCNc1ncnc2ccc(Br)cc12`, the inhibition runs as follows: (at 12.3 µM) 92.8% (active); (at 16.7 µM) 9.63% and 27.5%.

Regarding `Brc1ccc2ncnc(NCc3cccnc3)c2c1`, for the setting “at 16.7 µM unless noted”, the inhibition is 43.2% [at 12.3 µM].

For `O=C(O)CCCCCNc1ncnc2ccc(Br)cc12`, the inhibition (at 16.7 µM unless noted) is 26.9% [at 12.3 µM].

On to `CN1CCN(C(=O)C[C@H]2C[C@H]3c4cc(NC(=O)Nc5ccccc5F)ccc4O[C@H]3[C@H](CO)O2)CC1`, for which the inhibition (at 16.7 µM unless noted) is -13.6%.

Take `COc1ccccc1CNC(=O)C[C@@H]1C[C@@H]2c3cc(NC(=O)C4CCOCC4)ccc3O[C@@H]2[C@@H](CO)O1`: the inhibition (at 16.7 µM unless noted) was -2.64%.

With `CCOC(=O)N1CCN(Cc2nc3cc(NC(C)=O)ccc3n2C)CC1`, the inhibition (at 16.7 µM unless noted) is 9.8% [at 12.3 µM].

`Cn1c(CN2CCOCC2)nc2cc(NC(=O)c3ccc(Cl)cc3)ccc21`: the inhibition (at 16.7 µM unless noted) was 66.4% [at 12.3 µM] (active).

On to `O=C(Nc1ccc(CN2CCOCC2)cc1)c1cc(Cl)ccc1Cl`, for which the inhibition (at 16.7 µM unless noted) was -16% [at 12.3 µM].

With `CNC[C@@H]1Oc2cc(-c3ccccc3OC)ccc2S(=O)(=O)N([C@@H](C)CO)C[C@H]1C`, the inhibition (at 16.7 µM unless noted) is -40.9%.

In the case of `CCCNC(=O)N(C)C[C@H]1Oc2cc(-c3ccncc3)ccc2S(=O)(=O)N([C@H](C)CO)C[C@H]1C`, the inhibition (at 16.7 µM unless noted) was -10.2%.

In the case of `CC(=O)c1c(C)[nH]c(C(=O)OCC(=O)Nc2c(C)cccc2C)c1C`, the inhibition (at 16.7 µM unless noted) was 76.4% [at 12.3 µM] (active).

As to `CC(=O)c1c(C)[nH]c(C(=O)OCC(=O)Nc2cc(S(=O)(=O)N3CCCCC3)ccc2C)c1C`, under “at 16.7 µM unless noted”, the inhibition is 0.591% [at 12.3 µM].

With `CC(=O)c1c(C)[nH]c(C(=O)OCC(=O)NCCC(C)C)c1C`, the inhibition (at 16.7 µM unless noted) is 38.2% [at 12.3 µM].

With `CO[C@@H]1CN(C)C(=O)c2cc(NS(=O)(=O)c3ccccc3C)ccc2OC[C@@H](C)N(S(C)(=O)=O)C[C@@H]1C`, the inhibition (at 16.7 µM unless noted) was 23.9%.

Regarding `C[C@@H]1CN([C@@H](C)CO)C(=O)c2cc(-c3ccccc3F)cnc2O[C@@H]1CN(C)Cc1cccc(F)c1`, for the setting “at 16.7 µM unless noted”, the inhibition was 6.32%.

As for `CC1CCCC(C)N1C(=O)CN1CCN(c2nc(-c3ccc(F)cc3)cs2)CC1` (configuration not stated), the inhibition (at 16.7 µM unless noted) was 57.8% [at 12.3 µM] (active).

Take `O=C(COC(=O)C1CCCO1)Nc1nc(-c2ccc(F)cc2)cs1` (configuration not stated): the inhibition (at 16.7 µM unless noted) was -32.6% [at 12.3 µM].

Regarding `Cc1cccc(C)c1NC(=O)CN1CCN(c2ccc(F)cc2)CC1`, the inhibition (at 16.7 µM unless noted) was -17.6% [at 12.3 µM].

Consider `C[C@@H]1CN([C@@H](C)CO)S(=O)(=O)c2ccc(C#Cc3ccccc3F)cc2O[C@H]1CN(C)C(=O)c1ccc2c(c1)OCO2`, for which the inhibition (at 16.7 µM unless noted) was 48.7%.

Take `CCC(=O)N(C)C[C@@H]1Oc2cc(C#Cc3cccnc3)ccc2S(=O)(=O)N([C@H](C)CO)C[C@@H]1C`: the inhibition (at 16.7 µM unless noted) was 19.7%.

As for `CS(=O)(=O)Nc1ccc2c(c1)[C@H]1C[C@H](CC(=O)NCc3ccc(Cl)cc3)O[C@@H](CO)[C@H]1O2`, where the note is “at 16.7 µM unless noted”, the inhibition was -3.71%.

On to `CCn1c(=S)[nH]c2sc3c(c2c1=O)CCCCC3`, for which the inhibition (at 16.7 µM unless noted) was -33.7% [at 12.3 µM].

In the case of `CCOC(=O)C(Cc1ccc(N)cc1)N1C(=O)c2ccccc2C1=O` (configuration not stated), the inhibition (at 16.7 µM unless noted) was 6.82% [at 12.3 µM].

Consider `Cc1ccccc1-n1cc(CNC(=O)C2CCC(=O)N(C3CC3)C2)cn1` (configuration not stated), for which the inhibition (at 16.7 µM unless noted) was 5.76% [at 12.3 µM].

Take `CSCCC(NS(=O)(=O)c1ccc2c(c1)oc(=O)n2C)C(=O)NC1CCCc2ccccc21` (configuration not stated): under “at 16.7 µM unless noted”, the inhibition is 87% [at 12.3 µM] (active).

As for `C[C@@H]1CN([C@@H](C)CO)C(=O)Cc2cc(NC(=O)Nc3ccc4c(c3)OCO4)ccc2O[C@@H]1CN(C)C(=O)Nc1ccc2c(c1)OCO2`, where the note is “at 16.7 µM unless noted”, the inhibition is -15.9%.

In the case of `CC1CCN(C(=O)COC(=O)c2cc(S(=O)(=O)N3CCOCC3)ccc2Cl)CC1`, the inhibition (at 16.7 µM unless noted) is 5.19% [at 12.3 µM].

Regarding `CCN1C(=O)[C@@H]2[C@@H](c3ccc(-c4ccc(OC)cc4)c(OC)c3)N3CCC[C@@]3(C(=O)OC)[C@@H]2C1=O`, the inhibition (at 16.7 µM unless noted) is -5% [at 12.3 µM].

As for `CCOC(=O)C1=C(c2ccc(OC)cc2)C(=O)c2ccccc2C1=O`, the inhibition (at 16.7 µM unless noted) is 74.3% [at 12.3 µM] (active).

Regarding `CC(C)NC(=O)N(C)C[C@@H]1OCCCC[C@@H](C)Oc2ccc(NC(=O)NC3CCCCC3)cc2C(=O)N([C@@H](C)CO)C[C@@H]1C`, the inhibition (at 16.7 µM unless noted) was -9.6%.

With `COc1ccc(CNC(=O)C[C@H]2CC[C@H](NC(=O)Nc3ccc4c(c3)OCO4)[C@H](CO)O2)cc1`, the inhibition (at 16.7 µM unless noted) was 15.7%.

With `C[C@H]1CN([C@@H](C)CO)C(=O)c2cc(C#CC3(O)CCCC3)cnc2O[C@@H]1CN(C)C(=O)Cc1ccccc1`, the inhibition (at 16.7 µM unless noted) is 15.7%.

In the case of `C[C@@H]1CN([C@H](C)CO)S(=O)(=O)c2ccc(C#CCN(C)C)cc2O[C@@H]1CN(C)C`, the inhibition (at 16.7 µM unless noted) was 5.39%.

On to `CC(=O)N[C@H]1CC[C@H](CCNC(=O)C2CC2)O[C@H]1CO`, for which the inhibition (at 16.7 µM unless noted) is -15.4%.

Regarding `COc1ccccc1CC1(C)C(=O)Nc2ccc(OC(F)(F)F)cc21` (configuration not stated), for the setting “at 16.7 µM unless noted”, the inhibition is 5.2% [at 12.3 µM].

Take `CC(C)NC(=O)N(C)C[C@H]1Oc2ncc(-c3cccc(C#N)c3)cc2C(=O)N([C@@H](C)CO)C[C@H]1C`: the inhibition (at 16.7 µM unless noted) was 8.57%.

In the case of `CCN(CC)C(=O)C1=C(C)N(Cc2ccccc2)C(=O)C(CC(=O)NC(c2ccccc2)c2ccccc2)C1` (configuration not stated), where the note is “at 16.7 µM unless noted”, the inhibition is -23.1% [at 12.3 µM].

Regarding `O=S1(=O)c2c(cccc2N2CCCCC2)O[C@H](COCc2ccccc2)CN1C1CC1`, where the note is “at 16.7 µM unless noted”, the inhibition is 102% [at 12.3 µM] (active).

Consider `O=C(CC1C(=O)NCCN1Cc1ccc(-c2ccccc2)cc1)NCc1ccncc1` (configuration not stated), for which the inhibition (at 16.7 µM unless noted) is -0.899% [at 12.3 µM].

Regarding `COc1ccc(NC(=O)Nc2ccc3c(c2)C(=O)N([C@@H](C)CO)C[C@@H](C)[C@H](CN(C)C(=O)NC(C)C)OCCCC[C@H](C)O3)cc1`, the inhibition (at 16.7 µM unless noted) was 11.6%.

Consider `CC[C@]1(C(=O)OC)[C@H]2C(=O)N(C)C(=O)[C@H]2[C@H]2CN(C)C(=NCc3ccccc3)N21`, for which, where the note is “at 16.7 µM unless noted”, the inhibition was -17.3% [at 12.3 µM].

With `CNC[C@H]1Oc2cc(-c3cccnc3)ccc2S(=O)(=O)N([C@@H](C)CO)C[C@H]1C`, the inhibition (at 16.7 µM unless noted) is -16.2%.

With `CCN1C(=O)[C@@H]2[C@@H](c3ccc(-c4cccc(Cl)c4)cc3)N3CCC[C@@]3(C(=O)OC)[C@@H]2C1=O`, the inhibition (at 16.7 µM unless noted) was -3.1% [at 12.3 µM].

Turning to `CCCCCCSc1ccc([C@@H]2[C@@H]3C(=O)N(CC)C(=O)[C@@H]3[C@]3(C(=O)OC)CCCCN23)cc1OC`, where the note is “at 16.7 µM unless noted”, the inhibition was 73.2% [at 12.3 µM] (active).

For `Cc1oc2c(F)c(F)c(F)c(F)c2c1S(=O)(=O)Nc1cccc(C(F)(F)F)c1`, for the setting “at 16.7 µM unless noted”, the inhibition was 55% [at 12.3 µM] (active).

For the compound `C[C@H]1CN([C@@H](C)CO)S(=O)(=O)c2ccc(C#CC3CCCC3)cc2O[C@@H]1CN(C)C(=O)c1cccc(F)c1`, for the setting “at 16.7 µM unless noted”, the inhibition was 33.9%.

In the case of `CCCCCCSc1ccc([C@@H]2[C@H]3C(=O)N(CC)C(=O)[C@H]3[C@]3(C(=O)OC)CCCCN23)cc1`, the inhibition (at 16.7 µM unless noted) was 8.61% [at 12.3 µM].

For the compound `CO[C@H]1CN(C)C(=O)c2cc(NS(=O)(=O)c3ccccc3)ccc2OC[C@H](C)N(C)C[C@@H]1C`, the inhibition (at 16.7 µM unless noted) was 5.07%.

As for `CO[C@@H]1CN(C)C(=O)c2cc(NC(=O)c3ccc(F)cc3)ccc2OC[C@H](C)N(C(=O)CN(C)C)C[C@H]1C`, the inhibition (at 16.7 µM unless noted) is 6.25%.

On to `O=c1c2c3c(sc2n(CCN2CCCC2)c(=O)n1Cc1ccccc1)CCCCC3`, for which the inhibition (at 16.7 µM unless noted) is 46.8% [at 12.3 µM].

As to `Cn1c(=O)c2c(nc(NCCc3ccccc3)n2Cc2ccccc2)n(C)c1=O`, where the note is “at 16.7 µM unless noted”, the inhibition is 86.6% [at 12.3 µM] (active).
